Screening results deposited in PubChem BioAssay by National Center for Advancing Translational Sciences (NCATS).
This is a sample that favours compounds with a hit; in the whole collection about 5.4% have one here.
p53 reactivator – re-activators of mutant p53; Potency, µM (highest dose often 92.2 µM), usual class: activators; 0.063% of 320,000 active; H1299 p53-A138V BP100-luciferase reporter, luminescence, 24 h; also: nearly all actives have a fitted effect of over 45% in size
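p53-null H1299 cells stably carrying temperature-sensitive p53-A138V and a BP100-luciferase reporter were pinned with compounds (4-point, 1:5 series) and held 24 hrs at 37 deg C. Luminescence was read 10 min after detection reagent.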
Gal4-VP16 FLuc – Gal4-VP16 reporter inhibition counter-screen | Drosophila S2 Gal4-VP16 UAS-luciferase, luminescence, 20 h | Potency, µM (doses to about 53.6 µM), actives largely listed as inhibitors | 3.5% of 310,000 active | AID 2546;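 also: Gal4-VP16 expression switched on by copper sulfate through the metallothionein promoter; nearly all actives have a fitted effect of over 50% in size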
CtBP-E1A blk – inhibitors of CtBP/E1A interaction | AlphaScreen GST-E1A/His-CtBP binding, 1536-well; stronger effect = lower value | activity change, % (concentration not given with the values) | 0.49% of 340,000 active | AID 651724; in the data active = activity change below about -65%; inconclusive = mostly about -30% to -63%
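Protein mix (5X: 125 nM each GST-E1A, His-CtBP) was incubated with pinned compound 2 h at 37 deg C in dark, in 50 mM Tris pH 8.0 buffer with 300 mM NaCl. Glutathione donor and nickel acceptor beads followed; AlphaScreen signal read after 1 h.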
RORgamma inh – ROR gamma (mouse) transcription inhibition | AID 2551 | Potency, µM (highest dose often 53.6 µM), hits mostly inhibitors | 5.4% of 310,000 active | P51450 | Drosophila S2 Gal4-RORgamma UAS-luciferase reporter, 20 h; also: nearly all actives have a fitted effect of over 60% in size
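ROR gamma transcriptional activity was tracked as Gal4-UAS luciferase output in stably transfected Drosophila Schneider cells, with compound added 1 hr before 700 uM copper sulfate induction and a 20 hr ambient-temperature incubation.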
Six1-Eya2 inh – Six1/Eya2 interaction inhibition; AlphaScreen GST-Six1/His-Eya2 binding, biochemical; stronger effect = lower value; activity change, % (no concentration beside the values); 0.56% of 360,000 active; AID 651725; in the data active = activity change below about -65%; inconclusive = mostly about -30% to -63%
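Six1/Eya2 binding was read as AlphaScreen signal after compounds were pinned into GST-Six1 plus His-tagged Eya2 (5X stock 250/500 nM) in pH 8.0 Tris/NaCl/TCEP buffer, beads added, then incubated 1 h, 37 C, dark.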
Of the large screens only hits and unclear results are named; the others gave an inactive call; ! = a repeat was not active. Unless noted, calls follow the shape of the dose curve; as a rule, active = well fitted curve in the direction sought with a large enough effect; inconclusive = small, poorly fitted or top-dose-only effect, or another doubt; inactive = no such curve, though single readings can be large; an effect the other way counts as inactive or inconclusive.

Cc1cccc(C(=O)NC(=S)NCc2ccccc2)c1	none (no result: p53 reactivator, Gal4-VP16 FLuc, RORgamma inh)
CN(CC(=O)Nc1ccccc1Br)C(=O)Cn1[nH]c(=O)c2ccccc2c1=O	none (no result: Gal4-VP16 FLuc, CtBP-E1A blk, RORgamma inh)
COc1cc(SC)ccc1C(=O)Nc1ccc(Br)cn1	Gal4-VP16 FLuc 7.9µM, RORgamma inh 2µM (no result: CtBP-E1A blk)
CC(C)C(=O)NC(c1cccc([N+](=O)[O-])c1)c1c(O)ccc2ccccc12 (configuration not stated)	none
CCOC(=O)N/N=C/c1cn(CCCOc2ccc(C)cc2)c2ccccc12	Gal4-VP16 FLuc 1.78µM, RORgamma inh 1.41µM
COc1ccc(NC(=O)Cn2c(C(C)C)nc(C)cc2=O)cc1Cl	none
COc1cc2c(cc1OC)-c1cc(NCc3ccccn3)nc(=O)n1CC2	CtBP-E1A blk inconclusive, Six1-Eya2 inh -78
Cc1ccccc1C(=O)Nc1ccccc1N1CCN(C(=O)c2ccccc2)CC1	none
C[C@@H]1CN([C@H](C)CO)C(=O)c2cc(Br)cnc2O[C@@H]1CN(C)C(=O)Nc1ccccc1	none (no result: p53 reactivator, Gal4-VP16 FLuc, RORgamma inh)
CC(CC12CC3CC(CC(C3)C1)C2)NCc1ccccc1O (configuration not stated)	none (no result: p53 reactivator)
COc1cccc(-c2coc3c(C)c4oc(=O)c(CCC(=O)O)c(C)c4cc23)c1	CtBP-E1A blk -87.6, Six1-Eya2 inh inconclusive
CC12CC3CC(C)(C1)CC(C(=O)Nc1nncs1)(C3)C2	Gal4-VP16 FLuc 18µM, RORgamma inh inconclusive
CN1CCN(c2ncc3nc(-c4cc(F)cc(F)c4)c(=O)n(C4CC4)c3n2)CC1	Gal4-VP16 FLuc inconclusive (no result: p53 reactivator, CtBP-E1A blk, Six1-Eya2 inh)
NC1=NCC2c3ccccc3Cc3ccccc3N12 (configuration not stated)	none (no result: p53 reactivator, CtBP-E1A blk, Six1-Eya2 inh)
C/C(=N\Nc1ccc(Cl)c(C(=O)O)c1)c1ccc(Br)s1	none
Cc1cc(C)n2c(SCC(O)=C(C#N)c3nc4ccccc4[nH]3)nnc2n1	none (no result: p53 reactivator, Gal4-VP16 FLuc, RORgamma inh)
O=C(NNC1=Nc2ccccc2SC1)c1ccc(F)cc1	Gal4-VP16 FLuc 3.55µM, RORgamma inh inconclusive
O=C1NC(=S)N(c2cccc(Cl)c2)C12CCCCC2	Gal4-VP16 FLuc inconclusive, RORgamma inh 13µM
COc1ccc(-c2cc(-c3cc(C)ccc3O)[nH]n2)cc1	Gal4-VP16 FLuc inconclusive, RORgamma inh 4µM
Cc1ccccc1-c1cc(-c2ccccc2O)on1	p53 reactivator inconclusive, RORgamma inh 13µM
CNC(=S)N/N=C/c1ccc(C(C)C)cc1	none (no result: p53 reactivator, Gal4-VP16 FLuc, RORgamma inh)
C=CCNC(=S)NNC(=O)c1cccc2ccccc12	RORgamma inh 1.1µM
CCOc1cccc(-c2c(C(=O)N/N=C/c3ccoc3)nnn2-c2nonc2N)c1	Gal4-VP16 FLuc inconclusive, RORgamma inh 10µM
O=C(NNC(=S)NC(=O)c1ccco1)c1ccc(NC(=O)c2ccccc2)cc1	RORgamma inh inconclusive (no result: CtBP-E1A blk)
COc1oc(=O)c2cc(N)ccc2c1Cl	Gal4-VP16 FLuc 14µM, RORgamma inh 7.9µM (no result: p53 reactivator, CtBP-E1A blk, Six1-Eya2 inh)
COc1ccc(OC)c(NC(=O)CSc2ncnc3c2cnn3-c2ccccc2Cl)c1	Gal4-VP16 FLuc 1.4µM, RORgamma inh inconclusive
COc1cccc(OCCn2cc(/C=N/NC(=O)c3ccncc3)c3ccccc32)c1	Gal4-VP16 FLuc 10µM, RORgamma inh inconclusive
CN(C)c1ncc2nc(-c3ccc(Cl)cc3)c(=O)n(C[C@H]3CCCO3)c2n1	none (no result: p53 reactivator, CtBP-E1A blk, Six1-Eya2 inh)
O=c1[nH]c2cc3ccccc3cc2nc1C(F)(F)F	none
CCCCN(C=O)c1c(CC)nc2ccc(C(=O)N3CCN(c4ccccc4)CC3)cn12	none (no result: p53 reactivator, Gal4-VP16 FLuc, RORgamma inh)
COc1ccc(NC(=O)CN2C(=O)NC3(CCCCC3C)C2=O)cc1OC (configuration not stated)	none (no result: Gal4-VP16 FLuc, RORgamma inh)
CC(O/N=C(\N)c1ccccc1)C(=O)Nc1cccc(C(F)(F)F)c1 (configuration not stated)	none (no result: Gal4-VP16 FLuc, RORgamma inh)
c1cc2c(cc1-c1cnc3n1CCC3)OCCO2	Gal4-VP16 FLuc inconclusive, RORgamma inh inconclusive
O=C1CC(SCc2nc3ccccc3[nH]2)C(=O)N1c1ccc(Cl)cc1 (configuration not stated)	Gal4-VP16 FLuc 6.3µM, RORgamma inh 3.5µM
CC(C)CC(Nc1ncnc2scc(-c3ccccc3)c12)C(=O)O (configuration not stated)	none (no result: CtBP-E1A blk)
CCOC(=O)c1ccc(NC(=S)Nc2ccccc2)cc1	RORgamma inh inconclusive
C=C(C)COc1ccc(-c2nc(N)ncc2-c2ccc(Cl)cc2)c(O)c1	Gal4-VP16 FLuc inconclusive (no result: CtBP-E1A blk)
Cc1ccc(S(=O)(=O)N2CCCCC2)cc1NC(=O)c1ccc(Cl)nc1	none (no result: Gal4-VP16 FLuc, RORgamma inh)
COc1ccc(-c2nc(-c3cccs3)c(-c3cccs3)[nH]2)cc1OC	CtBP-E1A blk -73, RORgamma inh inconclusive, Six1-Eya2 inh inconclusive
C/C(=C\c1ccccc1F)C(=O)c1c(C)cc(C)[nH]c1=O	none
COc1c(O)cc2oc3cc(O)c(CC=C(C)C)c(O)c3c(=O)c2c1CC=C(C)C	Gal4-VP16 FLuc 25µM!, RORgamma inh inconclusive (no result: p53 reactivator, CtBP-E1A blk, Six1-Eya2 inh)
CCCN1CCc2c(sc(NC(=O)Cc3ccc(F)cc3)c2C(N)=O)C1	none
O=C(Nc1nnc(-c2ccncc2)o1)c1ccc2ccccc2c1	Gal4-VP16 FLuc 0.56µM, RORgamma inh 1.1µM
O=C(Nc1nc2ccccc2[nH]1)c1ccccc1O	Gal4-VP16 FLuc 6.3µM, RORgamma inh 13µM
Cc1noc(C)c1NC(=O)N(C)C[C@@H]1Oc2ccc(NC(=O)C3CCCCC3)cc2C(=O)N([C@@H](C)CO)C[C@H]1C	none (no result: Gal4-VP16 FLuc, RORgamma inh)
S=c1[nH]nc(-c2ccccc2Cl)n1Cc1ccccc1	Gal4-VP16 FLuc inconclusive, RORgamma inh 2.8µM
Cc1ccc(S(=O)(=O)N2[C@@H](c3ccccc3F)C(C(=O)O)=CC[C@H]2c2cccs2)cc1	none (no result: Gal4-VP16 FLuc, CtBP-E1A blk, RORgamma inh)
COc1ccc(-c2cc(-c3ccc(C)cc3)n[nH]2)c(O)c1	Gal4-VP16 FLuc 20µM, RORgamma inh 2.5µM (no result: p53 reactivator, CtBP-E1A blk)
CCCC(=O)NC(c1ccc(C)cc1)c1ccc2cccnc2c1O (configuration not stated)	Gal4-VP16 FLuc 2.2µM, CtBP-E1A blk -90, RORgamma inh 1.6µM, Six1-Eya2 inh -66
O=C(N/N=C\C=C\c1ccc2c(c1)OCO2)C1COc2cc3ccccc3cc2O1 (configuration not stated)	Gal4-VP16 FLuc inconclusive, RORgamma inh 7.1µM
